The values below come from PubChem BioAssay (NCATS).

Assay [1] concerns the target Rap guanine nucleotide exchange factor 3 (Homo sapiens) (UniProt O95398). Kind of assay: Confirmatory qHTS for antagonist of cAMP-regulated guanine nucleotide exchange factor 3 (EPAC1) (AID 1645880). Note: nearly all actives have a fitted effect of over 55% in size. Note: potency is the fitted concentration of half-maximal effect. The method, boiled down: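 Nucleotide exchange uses 100 nM EPAC1, 250 nM RAP1B-BODIPY-GDP and 50 uM GDP, with compounds in a concentration-titration series. After 5 min at room temperature, fluorescence (480 nm ex/540 nm em) is read every 5 min for 30 min. Data are normalized to control ATA and DMSO.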
(Quantitative high-throughput screening tests each substance at several concentrations.)

Assay [2] shares this target. Kind of assay: Confirmatory qHTS for agonist of cAMP-regulated guanine nucleotide exchange factor 3 (EPAC1) (AID 1645881).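 Note: EPAC1 catalysed release of BODIPY-GDP from Rap1B seen as fluorescence loss; 100% = effect of cAMP agonist control; nearly all actives have a fitted effect of over 75% in size.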
Assay [3] addresses Rap guanine nucleotide exchange factor 4 (Homo sapiens) (UniProt Q8WZA2). Nature of the assay: Confirmatory qHTS for agonist of cAMP-regulated guanine nucleotide exchange factor 4 (EPAC2) (AID 1645884).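 Note: nucleotide exchange releases bodipy-GDP from Rap1 and this lowers its fluorescence; % is set by controls: 0 for no effect and ±100 for the full control effect; nearly all actives have a fitted effect of over 65% in size.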
Assay [4] has the same target. Kind of assay: Confirmatory qHTS for antagonist of cAMP-regulated guanine nucleotide exchange factor 4 (EPAC2) (AID 1645885). For activity change, negative = inhibition: % is set by controls: 0 for no effect and ±100 for the full control effect. Note: nearly all actives have a fitted effect of over 25% in size. Note: potency is the fitted concentration of half-maximal effect.
Assay [5] has as its target Rap guanine nucleotide exchange factor 3 (Homo sapiens) (UniProt O95398). Kind of assay: Counterscreen qHTS for antagonist of cAMP-regulated guanine nucleotide exchange factor 3 (EPAC1) (AID 1645888).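 Note: fluorescence loss as bound BODIPY-GDP is released from Rap1B; % of control where 0% means no effect.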 The method, boiled down: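 Measured: fluorescence of BODIPY-GDP bound to Rap1B, which falls as exchange proceeds. Conditions include 50 uM competing GDP, 5 and 30 min reads, and a later cAMP challenge for antagonist detection.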

Records with an inconclusive call do not appear. Unmarked numbers belong to inactive results. Active and inactive are the calls of the source. Calls come from the whole dose curve; as a rule, active = well fitted curve in the direction sought with a large enough effect; inconclusive = small, poorly fitted or top-dose-only effect, or another doubt; inactive = no such curve, though single readings can be large; an effect the other way counts as inactive or inconclusive.

Rap guanine nucleotide exchange factor 4 (Homo sapiens), sequence (Q8WZA2 whole entry, looked up): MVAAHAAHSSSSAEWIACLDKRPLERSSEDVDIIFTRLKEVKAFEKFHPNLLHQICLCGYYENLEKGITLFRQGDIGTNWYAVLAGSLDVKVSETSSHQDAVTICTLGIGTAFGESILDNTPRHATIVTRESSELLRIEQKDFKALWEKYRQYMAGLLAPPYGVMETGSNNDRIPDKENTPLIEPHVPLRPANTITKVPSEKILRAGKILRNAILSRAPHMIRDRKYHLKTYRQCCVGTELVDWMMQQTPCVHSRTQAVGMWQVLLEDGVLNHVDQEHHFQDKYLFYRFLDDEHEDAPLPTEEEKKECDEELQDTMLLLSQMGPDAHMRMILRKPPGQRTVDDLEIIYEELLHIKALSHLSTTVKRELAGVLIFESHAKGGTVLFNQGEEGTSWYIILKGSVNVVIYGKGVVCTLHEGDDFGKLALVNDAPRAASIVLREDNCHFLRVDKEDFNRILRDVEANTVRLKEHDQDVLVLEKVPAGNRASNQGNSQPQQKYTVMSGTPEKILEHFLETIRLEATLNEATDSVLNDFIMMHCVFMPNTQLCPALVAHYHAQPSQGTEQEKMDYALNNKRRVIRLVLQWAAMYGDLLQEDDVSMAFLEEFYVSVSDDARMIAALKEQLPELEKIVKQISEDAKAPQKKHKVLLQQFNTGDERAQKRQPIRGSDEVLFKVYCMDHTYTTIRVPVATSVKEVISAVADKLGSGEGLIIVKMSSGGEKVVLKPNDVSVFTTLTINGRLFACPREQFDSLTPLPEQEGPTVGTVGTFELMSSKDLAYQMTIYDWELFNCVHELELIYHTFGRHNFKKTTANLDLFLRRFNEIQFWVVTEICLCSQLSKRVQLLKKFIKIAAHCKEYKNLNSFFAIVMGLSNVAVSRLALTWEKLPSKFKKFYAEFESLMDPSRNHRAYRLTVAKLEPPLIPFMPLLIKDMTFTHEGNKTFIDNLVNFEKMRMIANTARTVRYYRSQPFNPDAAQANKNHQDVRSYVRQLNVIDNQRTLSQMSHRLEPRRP
Rap guanine nucleotide exchange factor 3 (Homo sapiens), sequence (O95398 whole entry, looked up): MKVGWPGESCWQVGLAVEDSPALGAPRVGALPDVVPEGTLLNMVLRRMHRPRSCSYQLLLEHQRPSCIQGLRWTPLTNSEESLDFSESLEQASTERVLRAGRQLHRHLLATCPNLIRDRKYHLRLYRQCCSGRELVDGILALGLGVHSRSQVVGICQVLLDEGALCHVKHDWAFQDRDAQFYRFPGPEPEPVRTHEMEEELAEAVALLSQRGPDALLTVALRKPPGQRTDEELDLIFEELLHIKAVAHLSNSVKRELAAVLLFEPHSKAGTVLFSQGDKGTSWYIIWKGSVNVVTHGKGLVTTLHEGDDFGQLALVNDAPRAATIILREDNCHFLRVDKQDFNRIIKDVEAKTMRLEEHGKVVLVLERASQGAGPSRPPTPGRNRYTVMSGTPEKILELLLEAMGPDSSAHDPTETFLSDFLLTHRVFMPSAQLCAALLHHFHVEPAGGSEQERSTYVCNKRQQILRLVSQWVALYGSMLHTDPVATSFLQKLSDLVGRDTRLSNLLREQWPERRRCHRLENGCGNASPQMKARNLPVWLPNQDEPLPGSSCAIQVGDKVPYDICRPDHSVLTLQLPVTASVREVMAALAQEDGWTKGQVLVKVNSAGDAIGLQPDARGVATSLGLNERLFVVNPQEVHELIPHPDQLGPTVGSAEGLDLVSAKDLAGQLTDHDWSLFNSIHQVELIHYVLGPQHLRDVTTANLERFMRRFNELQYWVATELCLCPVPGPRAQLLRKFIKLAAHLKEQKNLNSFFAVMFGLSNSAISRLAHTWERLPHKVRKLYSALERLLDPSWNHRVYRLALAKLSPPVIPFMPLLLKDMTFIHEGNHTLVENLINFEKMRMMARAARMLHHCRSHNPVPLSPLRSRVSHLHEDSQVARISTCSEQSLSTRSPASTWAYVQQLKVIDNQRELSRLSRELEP

For `CCCc1cc(C(=O)Nc2ccccc2C(=O)OC)no1`, the Potency entry in assay [1], in assay [2], in assay [3], in assay [4] and in assay [5] was “inactive” each time.

Turning to `CN(c1ncnc2onc(-c3cccc(Cl)c3)c12)C1CCCCC1`, the Potency result in assay [1], in assay [2], in assay [3] and in assay [5] was “inactive” in each case. In addition, the outcome in assay [4] is “inactive [at 12.7 µM]”.

Turning to `CCOc1ccc(N2CC(c3nc4ccccc4n3Cc3cccc(Cl)c3)CC2=O)cc1` (stereo not given), the Potency result in assay [1], in assay [2], in assay [3], in assay [4] and in assay [5] was “inactive” throughout.

With `CCc1ccc(NC(=O)CSc2nnc(Cc3cccn3C)n2-c2ccc(OC)cc2)cc1`, the Potency entry in assay [1], in assay [2] and in assay [4] was “inactive” in each case. Also, in assay [3], the activation was 15.3% [at 17.1 µM, percent relative to cAMP agonist control]. Further, in assay [5], the activity change, negative = inhibition was -10.1% [at 30.8 µM].

With `O=C1C=C(N2CCCCC2)c2ccccc2C1=O`, the Potency in assay [1] was 25.1 µM (active). Also, the Potency entry in assay [2] and in assay [4] was “inactive” throughout. Moreover, the activation in assay [3] was 2.92% [at 17.1 µM, percent relative to cAMP agonist control]. Besides, the activity change, negative = inhibition in assay [5] was -3.66% [at 30.8 µM].

For `Cc1ccc(N2C(=O)c3ccccc3C2C(=O)c2ccc(O)cc2O)cc1` (stereo not given), the Potency result in assay [1], in assay [2], in assay [3], in assay [4] and in assay [5] was “inactive” each time.

In the case of `COc1cc(Nc2cc(C)nc3ncnn23)cc(OC)c1`, the Potency entry in assay [1], in assay [2], in assay [3], in assay [4] and in assay [5] was “inactive” each time.

Turning to `CCCCCNC(=O)C(c1cc2ccccc2o1)n1c(=O)c(-c2ccco2)nc2ccccc21` (stereo not given), the Potency in assay [1] is 16.9 µM (active); in assay [4], 10.7 µM (active). The Potency result in assay [2], in assay [3] and in assay [5] was “inactive” in each case.

With `COc1ccc(-n2ccn(Cc3ccccc3Cl)c(=O)c2=O)cc1OC`, the Potency entry in assay [1], in assay [2], in assay [3], in assay [4] and in assay [5] was “inactive” in each case.

For the molecule `CC1(c2ccccc2)CC(C)(C)N2C(=O)Cc3cccc1c32` (stereo not given), the Potency result in assay [1], in assay [2], in assay [3] and in assay [5] was “inactive” each time. In addition, the Potency in assay [4] was 33.8 µM (active).

As for `Cc1ccc(S(=O)(=O)CC(=O)N(CCCN(C)C)c2nc3ccc(C)cc3s2)cc1`, the Potency result in assay [1], in assay [2], in assay [3], in assay [4] and in assay [5] was “inactive” in each case.

As to `Cc1cccc(-n2nc(C)c(C(=O)Nc3cc(C)ccc3C)c2-n2cccc2)c1`, the Potency entry in assay [1], in assay [2], in assay [3], in assay [4] and in assay [5] was “inactive” throughout.

Take `CNc1ccc(/C=C(\C#N)C(=O)Nc2ccccn2)cc1[N+](=O)[O-]`: the Potency entry in assay [1], in assay [2] and in assay [4] was “inactive” each time. The activation in assay [3] was 0.449% [at 17.1 µM, percent relative to cAMP agonist control]. In assay [5], the activity change, negative = inhibition was -23.3% [at 30.8 µM].

In the case of `S=C(Nc1ccccc1)Nc1ccccn1`, the Potency entry in assay [1], in assay [2] and in assay [4] was “inactive” in each case. Further, in assay [3], the activation is 9.11% [at 17.1 µM, percent relative to cAMP agonist control]. Besides, the activity change, negative = inhibition in assay [5] is 9.21% [at 30.8 µM].

`Cc1ccc(N(CCC#N)C(=O)COC(=O)c2ccccc2SCC(=O)N2CCCC2)cc1`: the Potency entry in assay [1], in assay [2], in assay [3], in assay [4] and in assay [5] was “inactive” each time.

In the case of `COc1ccc(OCc2nc3ccccc3n2Cc2ccccc2Cl)cc1`, the Potency entry in assay [1], in assay [2], in assay [3], in assay [4] and in assay [5] was “inactive” each time.

`CCOc1ccc(CCNc2ncnc3onc(-c4ccc(Cl)cc4)c23)cc1OCC`: the Potency entry in assay [1], in assay [2], in assay [3], in assay [4] and in assay [5] was “inactive” throughout.

On to `COc1cc(CNn2cnnc2)ccc1OCC(=O)NC(C)(C)C`, for which the Potency entry in assay [1], in assay [2], in assay [3], in assay [4] and in assay [5] was “inactive” throughout.

Take `Cc1sc(NC(=O)C2=COCCO2)nc1-c1ccc(Cl)cc1`: the Potency entry in assay [1], in assay [2], in assay [3], in assay [4] and in assay [5] was “inactive” throughout.

In the case of `CCc1cc2c(-c3ccccc3)cc(=O)oc2cc1OCC(=O)NCC1CCC(C(=O)O)CC1` (stereo not given), the Potency result in assay [1], in assay [2], in assay [3], in assay [4] and in assay [5] was “inactive” in each case.

As for `c1ccc(N2[C@@H]3c4ccccc4C[C@H]2c2ccccc23)cc1`, the Potency result in assay [1], in assay [2] and in assay [4] was “inactive” throughout. In addition, in assay [3], the activation is 8.36% [at 17.1 µM, percent relative to cAMP agonist control]. Moreover, the activity change, negative = inhibition in assay [5] was -11.2% [at 30.8 µM].

`O=C(OCc1ccc([N+](=O)[O-])cc1)c1cc(=O)c2ccccc2o1`: the Potency entry in assay [1], in assay [2], in assay [3], in assay [4] and in assay [5] was “inactive” in each case.

As for `CCOC(=O)[C@H]1Nc2ccc(Cl)cc2[C@@H]2[C@H]1C1CC(c3ccccc31)N2C(=O)OCc1ccccc1` (stereo not given in full), the Potency result in assay [1], in assay [2] and in assay [4] was “inactive” throughout. The activation in assay [3] was 1.97% [at 17.1 µM, percent relative to cAMP agonist control]. The activity change, negative = inhibition in assay [5] is 4.44% [at 30.8 µM].

For `CC(=O)c1sc(NC(=O)c2c(F)cccc2F)nc1C`, the Potency result in assay [1], in assay [2], in assay [3], in assay [4] and in assay [5] was “inactive” each time.

On to `COc1ccc(C(=O)Nc2ccc(-c3cc4ccccc4oc3=O)c(C)c2)cc1OC`, for which the Potency result in assay [1], in assay [2], in assay [3], in assay [4] and in assay [5] was “inactive” throughout.
